# Measurements taken from PubChem BioAssay AID720648 (The Scripps Research Institute Molecular Screening Center, 2013).
# About 3,100 (0.84%) of roughly 370,000 compounds were called active. The list comes from a sample in which actives are over-represented; it also holds similar structures and randomly drawn compounds. Unmarked numbers belong to inactive results.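 How the source made its calls: active means inhibition above the mean of compounds lying between control limits plus 3 SD, set per campaign (cut at about 8.5% in these data); inactive means the rest.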
# Target: Disintegrin and metalloproteinase domain-containing protein 17 (Homo sapiens) (UniProt P78536)
# Sequence (P78536 215-824 limits assumed): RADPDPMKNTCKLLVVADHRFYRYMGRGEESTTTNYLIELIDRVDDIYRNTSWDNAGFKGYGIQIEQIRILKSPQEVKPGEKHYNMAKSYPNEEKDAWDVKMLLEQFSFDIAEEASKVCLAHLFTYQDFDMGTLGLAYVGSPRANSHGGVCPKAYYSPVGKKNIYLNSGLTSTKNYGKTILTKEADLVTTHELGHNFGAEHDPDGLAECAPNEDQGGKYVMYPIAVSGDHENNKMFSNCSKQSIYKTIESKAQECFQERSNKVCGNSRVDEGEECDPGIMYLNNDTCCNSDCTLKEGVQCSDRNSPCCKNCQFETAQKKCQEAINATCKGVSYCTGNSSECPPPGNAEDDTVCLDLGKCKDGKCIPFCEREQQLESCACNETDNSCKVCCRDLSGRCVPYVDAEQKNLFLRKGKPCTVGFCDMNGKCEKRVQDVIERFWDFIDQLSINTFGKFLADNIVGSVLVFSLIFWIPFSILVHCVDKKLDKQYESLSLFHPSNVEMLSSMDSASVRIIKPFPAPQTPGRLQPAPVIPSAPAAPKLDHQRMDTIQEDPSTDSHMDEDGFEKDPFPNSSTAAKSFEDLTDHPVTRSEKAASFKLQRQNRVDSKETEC
# Experiment: ADAM17 inhibitors, primary screen, biochemical, QFRET (AID 720648);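 further: 0% = DMSO-only wells as the low control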
# Settings: recombinant ADAM17, EDANS/DABCYL FRET peptide cleavage; at 6.95 µM; hits give high values
row,Compound,inhibition
1,CCOc1ccc(-n2c(SCC(=O)Nc3cc(C)c(NC(=O)c4ccccc4)cc3OC)nnc2-c2cccs2)cc1,10.6% (active)
2,CC(C)CNS(=O)(=O)CC1NCCc2ccccc21 (stereo not given),-3.23%
3,COc1ccc(OC)c(-c2c(=O)n(OCc3ccccc3Br)c3ccccc3[n+]2[O-])c1,0.86%
4,O=C1CC[C@@H](COc2ccc3[nH]cc(-c4ccccc4)c3c2-c2ccccc2)N1,-1.86%
5,Cc1cccc(OCCC(=O)OCc2csc(CC(=O)Nc3ccccc3C)n2)c1,-0.41%
6,Cc1ccc(C)c(-n2c(SCC(=O)O)nc3sc4c(c3c2=O)CCCC4)c1,0.43%
7,CCOc1ccc(Nc2nc(Cc3nnc(SCC(=O)c4ccc(C)cc4)o3)cs2)cc1,13.7% (active)
8,COc1ccc(-c2cnc3c(c2)C(=O)N([C@H](C)CO)C[C@@H](C)[C@H](CN(C)Cc2ccccc2)O3)cc1,2.22%
9,COc1ccc(N2CCN(CCNS(=O)(=O)c3ccc(Cl)s3)CC2)cc1,-0.88%
10,CCOC(=O)c1csc(NC(=O)Nc2cccc(OC)c2)n1,-0.26%
11,CCCCn1nnnc1C(c1cccc(OC)c1OC)N1CCN(C/C=C/c2ccccc2)CC1 (stereo not given),3.3%
12,Cn1c(=O)c2c(nc(N/N=C/c3cccs3)n2Cc2ccc(Br)cc2)n(C)c1=O,9.47% (active)
13,COc1ccc(F)cc1S(=O)(=O)N1CCCCC1,-4.65%
14,COc1ccc(CC(=O)c2ccc(O)cc2O)cc1OC,9.65% (active)
15,Cc1cccc(OCCCC(=O)Nc2ccc(S(=O)(=O)N3CCCC3)cc2)c1,3.89%
16,CCCCOCCCNC(=O)C[C@H]1C[C@@]2(C(=O)OC)C(=C[C@H](COCc3ccccc3)O[C@@H]2C)N(Cc2cccc3ccccc23)C1=O,6.38%
17,O=C(Nc1cc(Cl)cc(Cl)c1)OCCN1CCCC12CCC(c1ccccc1)CC2 (stereo not given),1.56%
18,COc1ccccc1CCNC(=O)C1CCN(c2nc(C)cc(C)n2)CC1,-1.54%
19,O=C(CSc1nnc(Nc2ccccc2F)s1)NC1CCCC1,-2.83%
20,N/C(Cc1ccc([N+](=O)[O-])cc1)=N\OC(=O)COc1ccc2ccccc2c1,10.8% (active)
21,COC(=O)[C@@]12CCCCC=C1N(CCc1ccc(Cl)cc1)C(=O)[C@H]2CC(=O)NCc1ccc(OC)c(OC)c1,-0.2%
22,COC(=O)c1cccc(Cn2ccc3ccc(-c4ccc5ccn(C(=O)C6CCCCC6)c5c4)cc32)c1,-4.69%
23,CCCC[C@H](C(=O)N(CC)c1ccccc1)[C@@H](O)c1ccc2ccccc2c1,4.5%
24,COc1ccc(S(=O)(=O)N2CCCCC2)cc1Br,9.21% (active)
25,CCOC(=O)[C@]12CCCCC/C=C\1N(Cc1ccc(OC)cc1)C(=O)[C@H]2CC(=O)NCc1ccc(C)o1,-1.43%

row,Compound,inhibition
1,COc1ccc(C(=O)NN2C(=O)C3C(c4ccccc4)C=CC(c4ccccc4)C3C2=O)cc1 (stereo not given),13.9% (active)
2,CC(C)(C)c1ccc(CSc2nnc(-c3cccs3)o2)cc1,-1.78%
3,CS(=O)(=O)Nc1cccc(C2=NN(C(=O)c3cccc(F)c3)C(c3cccs3)C2)c1 (stereo not given),1.09%
4,COc1cccc(CNc2ncc(-c3ccccc3)n2C)c1,5.33%
5,NS(=O)(=O)c1ccc(NC(=O)COC(=O)C2(c3ccc(F)cc3)CCCC2)cc1,10.8% (active)
6,COC(=O)N(C)C[C@@H]1OCc2cnnn2CCCC(=O)N([C@@H](C)CO)C[C@@H]1C,8.71% (active)
7,Cc1ccc(C(=O)Nc2ccc(C)c(S(=O)(=O)N(C)C)c2)s1,9.87% (active)
8,CCOC(=O)[C@@]12CN(C(=O)OC(C)(C)C)CC=C1N(Cc1ccc(OC)cc1)C(=O)[C@H]2CC(=O)NCc1ccc(OC)c(OC)c1,1.15%
9,COC(=O)[C@]1(C#N)CC(=O)N(CC2CCCCC2)[C@@H]1c1ccccc1,4.54%
10,CCOC(=O)c1c(Cc2ccc(Cl)cc2)c[nH]c1C,11.1% (active)
11,COc1ccc(C2(c3ccc(OC)cc3)NC(=O)N(CC(=O)Nc3cc(C)on3)C2=O)cc1,2.54%
12,CCCCN1CCN(C(=O)c2ccc3c(c2)NC(=O)C(C)(C)O3)CC1,1.41%
13,O=C(COC(=O)C1(c2ccc(F)cc2)CCCC1)N1CCNC1=O,-6.77%
14,CNC(=S)N/N=C/c1ccc(OCc2ccccc2)c(Br)c1,-1.43%
15,Cc1ccc(S(=O)(=O)c2c(COC(=O)c3cccc(Cl)c3)c(-c3ccccc3)nn2C)cc1,-0.5%
16,COc1cccc(N(C)C(=O)[C@@H](C)[C@@H](O)c2ccc3ccccc3c2)c1,-0.07%
17,CCC(Oc1ccccc1C)C(=O)Nc1ccc(S(=O)(=O)Nc2cc(C)on2)cc1 (stereo not given),-4.21%
18,COc1cccc(CNC(=O)C2CCCN(c3nc4ccccc4o3)C2)c1OC (stereo not given),1.62%
19,O=C(NC1CCCCN(Cc2cccc(C(F)(F)F)c2)C1=O)c1ccccc1I (stereo not given),-0.37%
20,O=C(CSc1nc2c(c(=O)[nH]1)CCCC2)N1CCCCC1,-1.39%
21,COc1ccc2c(c1)CN1CN(CCc3ccccc3)S(=O)(=O)CC21 (stereo not given),-6.46%
22,O=C(NN1C(=O)C2C3C=CC(C4CC34)C2C1=O)c1ccc(Cl)cc1 (stereo not given),-30.5%
23,C=CCN(C)CC#Cc1ccccc1,4%
24,FC(F)(F)c1cccc(NC(=S)OC2CCC23CCC(c2ccccc2)CC3)c1 (stereo not given),4.59%
25,O=C(O)CCC(=O)N(Cc1ccco1)c1nc(-c2ccccc2)cs1,-2.47%

row,Compound,inhibition
1,O=C(CC1SC(=Nc2ccccc2)N(Cc2ccccn2)C1=O)Nc1cccc(Cl)c1 (stereo not given),9.62% (active)
2,O=S1(=O)c2c(cccc2N2CCSCC2)Oc2ccccc2CN1Cc1cn(Cc2ccc(F)cc2)nn1,-0.02%
3,Cc1cc(NC(=O)CN2C(=O)NC(CC(C)C)C2=O)no1 (stereo not given),10.8% (active)
4,Nc1[nH]c(/C=C2/CCCCC2n2[nH]c(=O)n(-c3ccccc3)c2=O)c(Cc2ccccc2)[n+]1Cc1ccccc1 (stereo not given),-3.48%
5,COC(=O)[C@]12C[C@H](CC(=O)NCc3ccccc3)C(=O)N(CCc3ccc(OC)c(OC)c3)C1=C[C@H](C(C)(C)C)O[C@@H]2C,7.1%
6,CC(C)Oc1ccc(C2NC(=O)NC2=O)cc1 (stereo not given),-3.2%
7,O=C(NC1CCCCN(Cc2ccc(Cl)cc2)C1=O)c1ccc(Br)cc1 (stereo not given),5.04%
8,c1coc(CCNc2ncnc3ccc(-c4ccc5c(c4)OCO5)cc23)c1,-61.9%
9,O=C(NCCCc1ccccc1)[C@H](Cc1ccccc1)NC1(C(=O)NCCc2c[nH]c3ccccc23)CCC1,3.66%
10,Nn1c(SCC(=O)N2c3ccccc3Sc3ccccc32)nnc1-c1n[nH]c2c1CCC2,5.84%
11,Cc1cc(-c2ccc(C)c(S(=O)(=O)NCCCN(Cc3ccccc3)C(C)C)c2)on1,-3.83%
12,COc1ccc(C(=O)C2CCCN(C(=O)c3cnsn3)C2)c(C)c1 (stereo not given),-4.24%
13,O=C(NC1CCC1)c1ccc(C#CC2CC2)cn1,-2.55%
14,CC(C)(C)OC(=O)NCc1cc(F)ccc1/C=C/S(=O)(=O)NCCc1ccccc1,4.18%
15,CCOc1ccc(CCNC(=O)COC(=O)C2CCN(c3ccc(C(F)(F)F)cn3)CC2)cc1OCC,-1.24%
16,COc1ccc(S[C@]2(C(=O)N(C)C)CC(=O)N(c3ccc(OC)cc3)[C@@H]2c2ccc(OC)cc2)cc1,3.23%
17,S=C(NCc1ccc(Cl)cc1)NC12CC3CC(CC(C3)C1)C2,14.9% (active)
18,CC(C)CNc1cccc2c1S(=O)(=O)N(Cc1cn(Cc3ccc(Cl)cc3)nn1)Cc1ccccc1O2,-4.11%
19,Cc1ccc2[nH]cc(CCNC(=O)C3CCCCC3)c2c1,0.5%
20,CCN1C(=O)[C@H]2[C@@H](c3ccc(-c4ccc(OC)cc4)cc3)N[C@@](Cc3ccccc3)(C(=O)OC)[C@H]2C1=O,-1.71%
21,COc1cc(C2C(C(=O)c3ccco3)=C(O)C(=O)N2c2cc(C)on2)ccc1OCc1ccccc1 (stereo not given),-1.07%
22,O=C(NCCc1c[nH]c2ccccc12)OCc1cn(-c2c(F)cccc2F)nn1,-1.78%
23,C=CCC[C@@H](Cc1ccc(F)cc1)C(=O)OC[C@H](Cc1c[nH]c2ccccc12)NC(=O)[C@@H](CC=C)CC(=O)N(CCO)Cc1ccccc1,20.9% (active)
24,COc1ccc(C2C(C#N)=C(N)Oc3n[nH]c(C)c32)cc1CN1CCN(c2ccc(F)cc2)CC1 (stereo not given),0.41%
25,CC(=O)OC12CCCN(C1)/C(=C/c1ccncc1)C2 (stereo not given),-1.16%

row,Compound,inhibition
1,COc1ccc(-n2c(SCC(=O)NC3CCCC3)nnc2-c2ccncc2)cc1,-3.54%
2,Cc1ccc(C(=O)NC23CC4CC(CC(C4)C2)C3)c(Cl)c1,-1.94%
3,COc1cc(C2CC(=O)N3CN(Cc4ccccc4)CSC3=C2C#N)ccc1OCc1ccccc1 (stereo not given),10.2% (active)
4,C=CCn1c(SCC(=O)Nc2ccc(NC(C)=O)cc2)nc2sc(C)c(C)c2c1=O,-2.65%
5,O=C(NCc1ccccc1)C1=C[C@@H](c2ccc(C(F)(F)F)cc2)C[C@@H](OCc2ccc(CO)cc2)O1,10.7% (active)
6,Cn1nc(C(F)(F)F)c(C(=O)Nc2cccc(C(F)(F)F)c2)c1SCc1ccc(Cl)cc1,19.8% (active)
7,C=CCC[C@H](Cc1ccc(F)cc1)C(=O)OC[C@@H](Cc1c[nH]c2ccccc12)NC(=O)[C@H](CC=C)CC(=O)N[C@H](CO)Cc1ccccc1,3.73%
8,CN(C)S(=O)(=O)c1cccc(NC(=O)COC(=O)/C=C/c2cccs2)c1,-0.31%
9,COC(=O)[C@]12C[C@H](CC(=O)NCCc3ccccc3OC)C(=O)N(Cc3ccco3)C1=C[C@H](C(C)C)O[C@@H]2C1CC1,-2.62%
10,O=c1c(-c2ccc(Cl)cc2)[n+]([O-])c2ccccc2n1OCc1nc2ccccc2[nH]1,-12.2%
11,O=C(OCc1ccc(-c2ccccc2)cc1)c1cccc(O)c1,9.14% (active)
12,CCOc1ccc2nc(Cl)c(C3CC(c4ccccc4)=NN3C(=O)c3cccs3)cc2c1 (stereo not given),-2.13%
13,C[C@@H](NC(=O)c1nc[nH]c1C(=O)N1CCN(C(=O)OC(C)(C)C)CC1)c1ccccc1,-5.12%
14,CCC(c1ccc(NC(=O)OC(C)(C)C)cc1)c1cc(OC)cc(OC)c1 (stereo not given),3.59%
15,C=CCN1C(C(=O)OC)CN(Cc2cn(Cc3ccccc3)nn2)CCS1(=O)=O (stereo not given),1.41%
16,C[C@H]1CN([C@@H](C)CO)C(=O)c2cc(-c3cccc(F)c3)cnc2O[C@@H]1CN(C)S(C)(=O)=O,1.1%
17,CC(=O)C1(C(=O)Nc2nccs2)CC(c2ccccc2C(F)(F)F)=NO1 (stereo not given),-1.77%
18,N#C/C(=C\c1cccnc1)C(=O)Nc1ccc(SC(F)F)cc1,2.16%
19,Cc1ccc(Cn2cc(COC(=O)N(C)Cc3ccccc3)nn2)cc1,-1.03%
20,O=C(CSc1nc(-c2ccccc2)cs1)Nc1cccc([N+](=O)[O-])c1,8.67% (active)
21,COCCNC(=O)C(c1ccc(C)o1)N(Cc1ccccc1)C(=O)Cn1nnc2ccccc21 (stereo not given),9.14% (active)
22,O=C(COC(=O)c1ccccn1)Nc1cccc2ccccc12,-0.52%
23,C[C@H]1[C@H](NC(=O)c2cccc(N(C)C)c2)CC[C@@]23CCCN2C(=O)CCC[C@@H]13,-31.1%
24,Cc1ccc(C)c(OCCC(=O)Nc2cccc(S(=O)(=O)N3CCCC3)c2)c1,1.33%
25,Cc1nnc(SCC(=O)NC2CCCC2)s1,-4.16%
